The values below come from PubChem BioAssay.

Each structure is given as a SMILES string. Calls of active or inactive are those of the source.

Experiment [1] relates to Human papillomavirus type 1a protein E7 (residues 44-93). Briefly: HPV1a E7 fragment binders on microarrays, primary screen, biochemical, small-molecule microarray, residues 44-93, 635 nm fluorescence (AID 1108).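 Note: E7 fragment applied at 1 µg/mL in TBST for 1 h at 4 C; score combines spot fluorescence with its signal to noise ratio.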 To be noted: small-molecule microarray binding, fluorescence 635 nm; higher = more signal.
A short description of experiment [2]: modulators of HCV replicon luciferase signal, primary screen, HCV replication inhibitor project, Huh7 cells, luciferase reporter (AID 1109).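 Note: huh7 hepatoma cells harbouring a luciferase neomycin HCV replicon reporter; luciferase luminescence as measure of HCV replicon replication; test concentration not given here.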 To be noted: 48 h, higher = more signal.
The target in experiment [3] is Left-right determination factor 2 (Homo sapiens) (UniProt O00292). As to the kind of experiment: LEFTY2 binders on small-molecule microarrays, primary screen, biochemical, small-molecule microarray, 635 nm fluorescence scan (AID 1110). To be noted: LEFTY2 binding, higher = more signal.
Experiment [4] addresses Calmodulin-1 (Homo sapiens) (UniProt P0DP23). As to the kind of experiment: CALM1 binders on microarrays, EGTA buffer, profiling panel, biochemical, small-molecule microarray, Cy5-labelled CALM1 (AID 1111).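 Note: labelled calmodulin applied in Tris saline Tween buffer holding calcium plus EGTA and DTT.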 To be noted: Cy5-CALM1 binding fluorescence, higher = more signal.
Experiment [5] shares this target. Briefly: calcium-bound CALM1 binders on microarrays, profiling panel, artefact control for SMM control-protein annotation, biochemical, small-molecule microarray, Cy5-labelled CALM1, plus calcium (AID 1112).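 Note: score merges spot fluorescence with signal to noise from triplicate slides.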 Conditions: Cy5-CALM1 binding fluorescence, higher = more signal.
The nature of experiment [6]: small-molecule microarray binders of probe aWnt5a, primary screen, biochemical, biotinylated probe, 635/667 nm fluorescence (AID 1113).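 Note: score merges 667 nm fluorescence intensity with signal-to-noise per printed feature.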 Conditions: higher = more signal.
The nature of experiment [7]: small-molecule microarray binders of probe aShh, primary screen, biochemical, biotinylated probe, 635/667 nm fluorescence (AID 1114).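 Note: probe is biotin-labelled aShh protein from a stem cell growth factor screen; measures binding of labelled protein to compounds printed on the slide; score merges feature fluorescence at 667 nm with signal-to-noise.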 Conditions: higher = more signal.
Experiment [8] can be described thus: small-molecule microarray binders of probe aNog, primary screen, biochemical, biotinylated probe, 635/667 nm fluorescence (AID 1115).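 Note: probe is biotinylated aNog protein used at 0.15 µg/mL for 1 h at 4 C; z-score combines 667 nm fluorescence of each spot with its signal to noise.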 To be noted: higher = more signal.
For experiment [9], the target named is Torsin-1A-interacting protein 1 (Homo sapiens) (UniProt Q5JTV8). As to the kind of experiment: LAP1 binders from COS7 cell lysate, primary screen, small-molecule microarray, 635/667 nm fluorescence (AID 1116). Conditions: COS7-hLAP1 lysate binding, 635 nm fluorescence, higher = more signal.
For experiment [10], the target named is Alpha-bungarotoxin (Bungarus multicinctus) (UniProt P60615). Briefly: alpha-bungarotoxin binders on microarray, profiling panel, artefact control for SMM control protein annotation, biochemical, small-molecule microarray, Alexa647 label, 635/667 nm fluorescence (AID 1117). Conditions: alpha-BTX-A647 binding fluorescence, higher = more signal.
The target of a further experiment is Albumin (Bos taurus) (UniProt P02769). As to the kind of experiment: bovine serum albumin binders on microarray, profiling panel, artefact control for SMM control protein annotation, biochemical, small-molecule microarray, Alexa647 label, 635/667 nm fluorescence (AID 1118).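 Note: score merges 667 nm emission intensity and signal-to-noise per printed compound spot.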 Conditions: BSA-A647 binding, fluorescence 635 nm, higher = more signal.
Experiment [11] can be described thus: small-molecule microarray binders of probe aXIP, primary screen, biochemical, NeuroSMM set, 635/667 nm fluorescence (AID 1119).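 Note: probe is the protein aXip251-270 applied at 1 µg/mL to compound-printed slides; binding of probe to printed compounds measured as 667 nm fluorescence plus signal to noise.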 Conditions: higher = more signal, called active from +8 up or from −8 down.
Experiment [12] is described as follows: small-molecule binders of probe aNOTCH3, primary screen, biochemical, small-molecule microarray, 635/667 nm fluorescence (AID 1120).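 Note: probe is a biotin-tagged antibody raised against NOTCH3 rather than NOTCH3 protein; score merges spot fluorescence near 667 nm with spot signal to noise.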 Conditions: higher = more signal.
Experiment [13] in a line: small-molecule binders of probe aNOTCH2, primary screen, biochemical, small-molecule microarray, 635/667 nm fluorescence (AID 1121).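 Note: score merges feature fluorescence read at 667 nm with its signal to noise.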 Conditions: higher = more signal.
Experiment [14] addresses Carbonic anhydrase 2 (Homo sapiens) (UniProt P00918). As to the kind of experiment: CAII small-molecule binders, profiling panel, biochemical, small-molecule microarray, Alexa647-labelled CAII (AID 1122). Conditions: CAII-A647 binding fluorescence, higher = more signal.
Experiment [15] is described as follows: COS7 lysate on small-molecule microarray, probe aHis, 635 nm (AID 1123).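 Note: z-score combines 667nm fluorescence intensity with signal-to-noise per printed compound spot.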 Conditions: COS7 cell lysate, fluorescence, higher = more signal.
The nature of experiment [16]: compound binding in COS7 lysate, probe aLAP1, primary screen, cell lysate, small-molecule microarray (AID 1124).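 Note: lysate comes from COS7 cells expressing LAP1 and is applied at 0.3 µg/mL; score merges spot fluorescence near 667 nm with signal-to-noise over triplicate slides.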 Conditions: probe aLAP1, fluorescence, higher = more signal.
The test system of a further experiment is Sam68 (KHDRBS1). Briefly: Sam68 small-molecule binders, primary screen, biochemical, small-molecule microarray, 635 nm fluorescence (AID 1125).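 Note: score merges 667 nm channel intensity with signal to noise over triplicate slides.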 To be noted: small-molecule microarray binding, higher = more signal.
In experiment [17] the test system is Chordin-like protein 2 (CHRDL2). As to the kind of experiment: CHRDL2 small-molecule binders, primary screen, biochemical, small-molecule microarray, 635 nm fluorescence (AID 1126).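 Note: printed compound slides probed with Chrdl2 protein at 4 µg/mL for 1 h at 4 C; score merges 667 nm emission intensity with signal to noise over three replicate slides.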 To be noted: small-molecule microarray binding, fluorescence 635 nm; higher = more signal.
Experiment [18] concerns the target Concanavalin-A (Canavalia ensiformis) (UniProt P02866). As to the kind of experiment: ConA small-molecule binders, primary screen, artefact control for SMM control protein annotation, biochemical, small-molecule microarray, Alexa647 label, 635 nm (AID 1127).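 Note: z combines 667 nm emission intensity with signal-to-noise across three replicate slides.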 To be noted: ConA-A647 binding fluorescence, higher = more signal.

Chain of Concanavalin-A (Canavalia ensiformis) (P02866 whole entry, looked up): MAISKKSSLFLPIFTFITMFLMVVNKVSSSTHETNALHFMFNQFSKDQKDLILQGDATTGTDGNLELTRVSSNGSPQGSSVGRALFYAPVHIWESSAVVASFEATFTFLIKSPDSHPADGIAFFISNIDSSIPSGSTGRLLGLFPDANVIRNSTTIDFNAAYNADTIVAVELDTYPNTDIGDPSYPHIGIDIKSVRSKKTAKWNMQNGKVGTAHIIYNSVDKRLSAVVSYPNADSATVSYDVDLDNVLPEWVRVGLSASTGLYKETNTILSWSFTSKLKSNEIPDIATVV
Chain of Albumin (Bos taurus) (P02769 whole entry, looked up): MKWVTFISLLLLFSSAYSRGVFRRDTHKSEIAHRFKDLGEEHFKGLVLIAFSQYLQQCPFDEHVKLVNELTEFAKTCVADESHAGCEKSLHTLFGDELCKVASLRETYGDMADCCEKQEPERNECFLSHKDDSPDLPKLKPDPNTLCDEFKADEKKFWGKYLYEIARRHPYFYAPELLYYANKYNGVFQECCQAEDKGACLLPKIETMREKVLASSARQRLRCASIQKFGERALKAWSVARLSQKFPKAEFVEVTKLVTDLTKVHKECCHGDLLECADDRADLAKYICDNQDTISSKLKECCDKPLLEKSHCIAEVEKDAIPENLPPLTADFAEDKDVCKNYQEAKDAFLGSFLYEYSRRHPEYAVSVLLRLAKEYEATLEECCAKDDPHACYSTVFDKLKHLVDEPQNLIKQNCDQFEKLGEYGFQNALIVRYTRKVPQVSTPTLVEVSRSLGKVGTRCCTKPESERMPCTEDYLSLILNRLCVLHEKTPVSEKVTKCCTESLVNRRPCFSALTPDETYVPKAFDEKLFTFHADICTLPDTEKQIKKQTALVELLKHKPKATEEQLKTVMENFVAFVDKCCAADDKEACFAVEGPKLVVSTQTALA
Chain of Alpha-bungarotoxin (Bungarus multicinctus) (P60615 whole entry, looked up): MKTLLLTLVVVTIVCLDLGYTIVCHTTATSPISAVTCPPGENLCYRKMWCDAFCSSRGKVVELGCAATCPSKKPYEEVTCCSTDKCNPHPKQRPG
Chain of Torsin-1A-interacting protein 1 (Homo sapiens) (Q5JTV8 whole entry, looked up): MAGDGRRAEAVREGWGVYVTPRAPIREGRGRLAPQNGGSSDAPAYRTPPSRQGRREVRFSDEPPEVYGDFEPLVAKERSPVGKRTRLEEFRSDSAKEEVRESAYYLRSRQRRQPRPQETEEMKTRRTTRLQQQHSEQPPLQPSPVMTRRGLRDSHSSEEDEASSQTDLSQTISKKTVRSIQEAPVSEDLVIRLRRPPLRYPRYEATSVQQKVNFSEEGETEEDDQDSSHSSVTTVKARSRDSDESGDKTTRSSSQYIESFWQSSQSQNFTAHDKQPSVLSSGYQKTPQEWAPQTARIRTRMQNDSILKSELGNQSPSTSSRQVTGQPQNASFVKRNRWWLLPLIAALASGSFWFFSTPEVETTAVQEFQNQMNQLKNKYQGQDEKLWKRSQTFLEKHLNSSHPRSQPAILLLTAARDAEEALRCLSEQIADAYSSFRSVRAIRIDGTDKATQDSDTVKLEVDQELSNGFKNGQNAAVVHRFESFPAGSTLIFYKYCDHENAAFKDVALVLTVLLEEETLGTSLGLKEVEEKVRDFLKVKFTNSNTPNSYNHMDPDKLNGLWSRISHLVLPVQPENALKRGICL
Chain of Left-right determination factor 2 (Homo sapiens) (O00292 whole entry, looked up): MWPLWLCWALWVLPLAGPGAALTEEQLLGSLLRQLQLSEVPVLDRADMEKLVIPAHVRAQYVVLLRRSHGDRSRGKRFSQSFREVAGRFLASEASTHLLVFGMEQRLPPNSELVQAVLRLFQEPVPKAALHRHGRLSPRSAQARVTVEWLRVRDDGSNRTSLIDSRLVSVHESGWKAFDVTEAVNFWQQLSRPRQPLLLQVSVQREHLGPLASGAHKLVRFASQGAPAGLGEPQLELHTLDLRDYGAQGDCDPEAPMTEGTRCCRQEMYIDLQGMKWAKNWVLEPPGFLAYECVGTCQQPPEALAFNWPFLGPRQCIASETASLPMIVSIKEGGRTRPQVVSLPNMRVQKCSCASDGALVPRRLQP

In the case of `C=CCN1C(=O)[C@@]2(O[C@@H](CCO)[C@H]([Si](C)(C)c3ccc(OC)cc3)[C@H]2C)c2cc(N3C(=O)COc4ccccc43)ccc21`, the composite z-score in experiment [1] is 1.33; in experiment [3], 0.345; in experiment [4], 0.695; in experiment [5], -0.334; in experiment [6], 0.149; in experiment [7], -0.0626. Further, the composite z-score in experiment [8] was -0.292; in experiment [9], 1.16; in experiment [10] it was 0.445; with Albumin (Bos taurus), 0.277; in experiment [12], -0.141; in experiment [13] it was -0.14. Further, the composite z-score in experiment [14] was 0.277; in [15], 1.4; in experiment [16] it was 0.0661; in the experiment with Sam68 (KHDRBS1), 1.29; in experiment [17], -0.317; in experiment [18], 0.973. In addition, in [2], the z-score is -5.18. In addition, the composite Z-score in experiment [11] was 0.69 (inactive).

As to `O=[N+]([O-])c1ccc(C[n+]2ccc(CCCO)cc2)o1`, the composite z-score in experiment [1] is 1.15; in [3] it was 0.69; in experiment [4], 1.2; in experiment [5], 0.561; in experiment [6], -0.0364; in [7], -0.0035. Moreover, the composite z-score was -0.278 in [8]; 0.261 in experiment [9]; 1.47 in experiment [10]; 0.766 with Albumin (Bos taurus); 0.277 in experiment [12]; 0.0655 in experiment [13]. For the same compound, the composite z-score in [14] came to 0.82; in [15], 1.82; in [16], 0.313; in the experiment with Sam68 (KHDRBS1) it was 0.916; in experiment [17], 0.793; in experiment [18], 1.09. In experiment [2], this compound yielded a z-score of -0.341. Moreover, the composite Z-score in [11] is -0.138 (inactive).

For the compound `C=CCNC(=O)[C@H]1[C@@H]2C(=O)O[C@@H](c3ccccc3)[C@@H](c3ccccc3)N2[C@@H](c2ccc(O)cc2)[C@]12C(=O)Nc1ccc(C#Cc3ccc(OC)cc3)cc12`, the composite z-score in experiment [1] is 0.758; in [3], 0.884; in [4], 0.664; in [5] it was -0.367; in [6], -0.219; in experiment [7], 0.278. For the same compound, the composite z-score in experiment [8] was 0.409; in experiment [9] it was 1.31; in [10], 0.196; with Albumin (Bos taurus), -0.208; in experiment [12], -0.0903; in experiment [13] it was 0.0086. Moreover, the composite z-score in experiment [14] was 0.38; in [15], 1.68; in [16], 0.616; in the experiment with Sam68 (KHDRBS1), 1.3; in experiment [17], 0.704; in experiment [18], 0.552. The same compound registered a z-score in experiment [2] of -2.06. In addition, the composite Z-score in experiment [11] was -0.155 (inactive).

Take `C=CCC(OC(C)=O)[C@@H]1[C@@H](N(Cc2cc3ccccc3o2)C(=O)c2ccc(C)cc2)c2cc(OCCCO)ccc2N1C(=O)c1ccc(-c2ccccc2)cc1` (stereo not given in full): the composite z-score in experiment [1] is 0.182; in experiment [3] it was 0.36; in [4], -0.259; in experiment [5] it was 0.544; in experiment [6], -0.0529; in experiment [7], 0.0141. For the same compound, the composite z-score in experiment [8] is -0.374; in experiment [9], 0.285; in experiment [10], 0.169; with Albumin (Bos taurus), -0.0944; in [12], 0.102; in [13], -0.18. Besides, the composite z-score was 0.0677 in experiment [14]; 0.263 in [15]; -0.161 in experiment [16]; 0.318 in the experiment on Sam68 (KHDRBS1); 0.073 in [17]; -0.0198 in [18]. This compound came in with a z-score in [2] of -1.67. In addition, in experiment [11], the composite Z-score is 0.0882 (inactive).

As for `CCOC(=O)C1=C[C@@H](C(C)(C)C)N(S(=O)(=O)c2ccc(C)cc2)[C@H]1c1ccc(Cl)c(Cl)c1`, the composite z-score in experiment [1] was 1.34; in [3] it was 0.595; in [4], 1.46; in experiment [5], 0.122; in experiment [6], -0.154; in [7] it was 0.213. In addition, the composite z-score in experiment [8] is 0.863; in experiment [9] it was 0.735; in [10] it was 1.35; with Albumin (Bos taurus), 0.867; in [12], 0.163; in experiment [13] it was 0.0601. In addition, the composite z-score in experiment [14] is 0.497; in [15] it was 1.79; in [16], 1.03; in the experiment on Sam68 (KHDRBS1), 1.3; in [17], 0.185; in [18], 1.16. In addition, the z-score in [2] is -0.501. The composite Z-score in experiment [11] is -0.179 (inactive).
